ALOX12 inh: Primary qHTS assay for inhibitors of human arachidonate 12S-lipoxygenase (ALOX12): Round 2 | AID 1671190, 2021 | Potency, µM (doses to about 108 µM), without a hit: at the highest dose activity change, negative = inhibition, actives largely listed as inhibitors | 1.1% of 580,000 active | purified 12hLO, xylenol orange hydroperoxide absorbance; further: on the % scale 0 is the no-effect control and ±100 the full control effect
Target sequence (P18054 whole entry, looked up): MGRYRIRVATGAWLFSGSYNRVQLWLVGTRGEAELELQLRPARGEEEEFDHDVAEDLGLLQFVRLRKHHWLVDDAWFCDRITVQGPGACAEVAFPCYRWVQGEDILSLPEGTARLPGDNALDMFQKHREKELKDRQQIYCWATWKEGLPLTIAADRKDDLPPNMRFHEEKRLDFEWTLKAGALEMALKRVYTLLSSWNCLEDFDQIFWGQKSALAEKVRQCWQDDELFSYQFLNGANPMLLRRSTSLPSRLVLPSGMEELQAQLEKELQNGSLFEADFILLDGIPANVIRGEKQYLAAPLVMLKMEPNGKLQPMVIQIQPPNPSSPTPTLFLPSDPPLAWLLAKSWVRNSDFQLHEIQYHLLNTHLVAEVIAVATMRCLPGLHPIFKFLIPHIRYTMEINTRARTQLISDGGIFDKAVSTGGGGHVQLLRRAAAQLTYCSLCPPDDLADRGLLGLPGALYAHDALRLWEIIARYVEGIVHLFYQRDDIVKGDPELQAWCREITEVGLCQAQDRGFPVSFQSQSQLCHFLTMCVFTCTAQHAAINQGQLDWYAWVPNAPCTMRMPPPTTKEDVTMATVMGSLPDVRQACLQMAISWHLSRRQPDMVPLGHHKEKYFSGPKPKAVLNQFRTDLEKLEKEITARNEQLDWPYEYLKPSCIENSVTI
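Hydroperoxide product was detected by ferrous iron/xylenol orange as the 573 to 405 nm absorbance ratio. Arachidonic acid at 40 uM (final) was turned over for 30 min at room temperature by 150 nM human 12hLO, pH 7.0 Hepes buffer, after 15 min compound preincubation.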
Sfp PPTase inh: qHTS Assay for Inhibitors of Bacillus subtilis Sfp phosphopantetheinyl transferase (PPTase); 4'-phosphopantetheinyl transferase ffp (Bacillus subtilis), Q9F4F7; Biochemical Sfp PPTase activity, qHTS; Potency, µM, for inactives: largest response in the series, negative = inhibition, actives largely listed as inhibitors; 3.5% of 310,000 active;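 further: the enzyme is Sfp with the accession as filed and its product quenches rhodamine fluorescence; 0% = enzyme reaction without inhibitor and -100% = no enzyme wells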
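Reaction rates are the 30-min fluorescence difference (ex 525, em 598 nm) in wells containing 15 nM Sfp, 5 uM rhodamine-CoA and 12.5 uM BHQ-2-YbbR at pH 7.6 with 10 mM MgCl2.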
G9a inh: qHTS Assay for Inhibitors of Histone Lysine Methyltransferase G9a; Histone-lysine N-methyltransferase EHMT2 (Homo sapiens), Q96KQ7; G9a H3K9 monomethylation, AlphaScreen, 2 h; Potency, µM (highest dose often 102 µM), inactives show top-dose activity, negative = inhibition, actives largely listed as inhibitors; 8.8% of 350,000 active; further: on the % scale 0 is the no-effect control and ±100 the full control effect; nearly all actives have a fitted effect of over 75% in size
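Compounds were preincubated with 20 nM G9a for 15 min, after which biotinylated H3K9 peptide (500 nM) and SAM (20 uM) started a 2 h room-temperature reaction. Monomethylated product was quantified by antibody-based AlphaScreen chemiluminescence.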
VDR inh: Inhibitors of the vitamin D receptor (VDR): qHTS. Vitamin D3 receptor (Homo sapiens), P11473. VDR-SRC2-3 peptide fluorescence polarization, 2 h. Potency, µM, without a hit: max response, negative = inhibition, usual class: inhibitors. 0.93% of 400,000 active. AID 504847, 2011; further: on the % scale 0 is the no-effect control and ±100 the full control effect
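Compounds are added to VDR with labelled SRC2-3 coactivator peptide and held 2 h at room temperature. Inhibition of the VDR–peptide interaction is then read as a change in fluorescence polarization.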
GRP78 ERSR act: qHTS for Inducers of the Endoplasmic Reticulum Stress Response (ERSR) in Human Glioma: qHTS; U87-MG GRP78 promoter luciferase reporter, 16 h; Potency, µM, inactives show at the top dose activation, usual class: activators; 0.02% of 420,000 active; further: series mostly up to about 76 µM; % of control where 0% means no effect; nearly all actives have a fitted effect of over 35% in size
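Stably transfected U87-MG human glioma cells carrying a GRP78-based luminescent sensor were seeded at 1000 cells/well, pin-dosed with compounds and incubated 16 h. Luciferase reagent was then added, and end-point luminescence was read after 10 min at room temperature.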
* = called active by the depositor; ! = repeats disagree; [ ] = remark or other dose. Many of the other results were omitted from the sample, so hits are more common in it than they were. The call rests on the fitted dose curve; in most records, active means well fitted curve in the direction sought with a large enough effect; inconclusive means small, poorly fitted or top-dose-only effect, or another doubt; inactive means no such curve, though single readings can be large; an effect the other way counts as inactive or inconclusive. Potency means the concentration at half of the fitted maximal effect.

What do the screens show for `Cc1ccc(-c2cc(C(=O)N3CCN(c4ccc(O)cc4)CC3)c3ccccc3n2)cc1`?
ALOX12 inh: inconclusive; VDR inh: -12.5%; GRP78 ERSR act: 3.0%

How did Cc1nc2ccccc2c(=O)n1/N=C/c1ccc2ccccc2c1O do in these assays?
ALOX12 inh: -19.4%; Sfp PPTase inh: 3.4%; G9a inh: 28.2µM*; VDR inh: -16.3%; GRP78 ERSR act: -6.9%

What do the screens show for `CCOC(=O)C1=C(C)NC(C)=C(C(=O)OCC)C1c1ccco1`?
ALOX12 inh: -10.3%; Sfp PPTase inh: -13.1%; VDR inh: -15.3%; GRP78 ERSR act: 0.2%

How did N#CCOC(=O)c1cc(-c2cccs2)nc2ccccc12 do in these assays?
ALOX12 inh: 15.8%

What do the screens show for `CCCc1[nH][nH]c(=O)c1C(c1ccc(Br)cc1)C(C#N)C#N` (configuration not stated)?
ALOX12 inh: inconclusive; Sfp PPTase inh: inconclusive; G9a inh: inconclusive; VDR inh: 79.4µM*; GRP78 ERSR act: -1.3%

How did CCOc1ccccc1N1C(=O)CC(Sc2n[nH]c(-c3ccccc3)n2)C1=O (configuration not stated) do in these assays?
ALOX12 inh: -21.1%; Sfp PPTase inh: 35.5µM*; G9a inh: 1.58µM*; VDR inh: -10.8%; GRP78 ERSR act: -9.8%

What do the screens show for `CC(=O)c1ccc(NC(=O)/C=C/c2ccc(C)o2)cc1`?
ALOX12 inh: -15.2%; G9a inh: 11.2µM*; VDR inh: -7.4%; GRP78 ERSR act: 0.8%

What do the screens show for `CN(C)c1ccc(C(C(=O)NCc2ccccc2)N(Cc2ccco2)C(=O)c2snc(C(N)=O)c2N)cc1` (configuration not stated)?
ALOX12 inh: 5.4%; Sfp PPTase inh: 6.9%; G9a inh: 35.5µM*; VDR inh: 16.2%; GRP78 ERSR act: 6.0%

What do the screens show for `Cc1nnc(-c2cc(-c3ccc([S+](C)(=O)[O-])cc3)ccn2)n1Cc1ccccc1`?
ALOX12 inh: 15.9%[176 µM]

How did O=C(NC(=S)Nc1ccc2ncccc2c1)c1ccccc1 do in these assays?
ALOX12 inh: inconclusive; Sfp PPTase inh: 50.1µM*; G9a inh: 56.2µM*; VDR inh: -3.6%; GRP78 ERSR act: -2.3%

How did CN(Cc1cc(=O)n2ccsc2n1)C1CCCCC1 do in these assays?
ALOX12 inh: 1.3%; Sfp PPTase inh: -5.3%; G9a inh: 50.1µM*; VDR inh: -2.3%; GRP78 ERSR act: -2.8%

What do the screens show for `Nc1ccc(Nc2ccccc2)c(S(=O)(=O)O)c1`?
ALOX12 inh: inconclusive; Sfp PPTase inh: 3.7%; G9a inh: 44.7µM*; VDR inh: 9.4%; GRP78 ERSR act: -2.7%

What do the screens show for `COc1ccccc1OC(C)C(=O)NC1CCCC1` (configuration not stated)?
ALOX12 inh: -0.2%

What do the screens show for `O=S1(=O)C[C@H](N2CCN(c3ncccn3)CC2)[C@@H](S(=O)(=O)c2ccccc2)C1`?
ALOX12 inh: 17.0%

Results for N=C1C(c2nc3ccccc3c(=O)[nH]2)=C(O)CN1c1ccc(Cl)c(Cl)c1 ?
ALOX12 inh: -4.1%

Results for COc1cc(-c2noc(C3CCCN(S(=O)(=O)c4cccs4)C3)n2)ccc1OC(C)C (configuration not stated) ?
ALOX12 inh: -4.4%

What do the screens show for `O=C(Nc1nnc(SCc2ccccc2)s1)c1cc(=O)c2ccccc2o1`?
ALOX12 inh: -0.2%

How did COCc1noc([C@@H]2CN(C(=O)c3cccc(Cl)c3)C[C@H]2CO)n1 do in these assays?
ALOX12 inh: 52.8%

How did COc1ccccc1OCCNC(=O)C(CCSC)NC(=O)c1ccccc1Cl (configuration not stated) do in these assays?
ALOX12 inh: inconclusive; G9a inh: 1.3%[0.501 µM]; VDR inh: -9.4%; GRP78 ERSR act: -4.4%

How did COc1cc(-c2nn3c(-c4ccccc4)nnc3s2)cc(OC)c1OC do in these assays?
ALOX12 inh: -24.7%; Sfp PPTase inh: -4.1%; G9a inh: 44.7µM*; VDR inh: 1.1%; GRP78 ERSR act: -2.1%

What do the screens show for `O=c1[nH]c(/C=C/c2ccc([N+](=O)[O-])cc2)c([N+](=O)[O-])c(=O)[nH]1`?
ALOX12 inh: inconclusive; Sfp PPTase inh: 0.3%; G9a inh: 28.2µM*; VDR inh: inconclusive; GRP78 ERSR act: -4.1%

Results for CC(=O)C1=C(O)C(=O)N(CC(=O)O)C1c1ccccc1Cl (configuration not stated) ?
Sfp PPTase inh: -5.7%; G9a inh: 50.1µM*; VDR inh: -20.1%; GRP78 ERSR act: -3.9%

What do the screens show for `O=C(Nc1ccc(F)c(Cl)c1)c1cnc(N2CCCCC2)c2ccccc12`?
ALOX12 inh: -49.1%

Results for CCN(C(=O)C1CCCO1)C1CC1 (configuration not stated) ?
ALOX12 inh: -23.9%

What do the screens show for `Cc1ccc(C(=O)N/N=C/c2ccccc2)s1`?
ALOX12 inh: -9.2%

What do the screens show for `O=[N+]([O-])c1ccc(NNC(=S)Nc2ccccc2)cc1`?
Sfp PPTase inh: 3.55µM*; G9a inh: inconclusive; VDR inh: 44.7µM*; GRP78 ERSR act: -6.3%

How did CC(Sc1ccccc1Cl)C(=O)NC1CCCC1 (configuration not stated) do in these assays?
ALOX12 inh: -48.3%

What do the screens show for `Cc1ccsc1C(=O)N1CCC2(CC1)NC(=O)N(c1cccc(Cl)c1)N2`?
ALOX12 inh: 1.26µM*

How did CC(O)CNC(=O)C1CCN(Cc2nnnn2-c2ccccc2)CC1 (configuration not stated) do in these assays?
ALOX12 inh: -6.3%
